# Measurements reported in PubChem BioAssay (EPA / NIEHS).
# Records with an inconclusive call do not appear. Activity calls are given as the source filed them. How the source made its calls: active means hit-call score of the fitted dose curve at least 0.9, where 1 is the maximum; inconclusive means response in the unintended direction; inactive means score below 0.9. Peptide text beside a SMILES is read from it.
# Tested on: not listed separately
# Assay: CCTE_Mundy_HCI_iCellGluta_NOG_NeuriteCount: CCTE's Neurite Outgrowth Assay in iCellGluta cells for Neurite Count, Mundy Lab (AID 2284342);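 further: chemical exposure about 48 hours starting 2 hours after plating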
row,Compound,outcome
1,COC(=O)[C@H](Cc1ccccc1)NC(=O)[C@@H](N)CC(=O)O (H-Asp-Phe-OMe),inactive
2,CCCCNS(=O)(=O)c1ccccc1,inactive
3,Cc1c(C(=O)c2c[nH]n(C)c2=O)ccc(S(C)(=O)=O)c1C1=NOCC1,inactive
4,Cc1noc(NS(=O)(=O)c2ccc(N)cc2)c1C,inactive
5,O=C(O)C(F)(F)C(F)(F)C(F)(F)C(F)(F)C(=O)O,inactive

# Tested on: SERPINA7 (gene 6906)
# Assay: CCTE_GLTED_hTBG: CCTE's human Thyroxine-binding Globulin (TBG) Inhibition Assay, Great Lakes Toxicology and Ecology Division (GLTED) Lab (AID 2284343);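 further: active chemicals lower fluorescence versus DMSO baseline by displacing probe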
# How it was run: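 Human TBG incubated 2 h with test chemical; displacement of ANSA probe read by fluorescence, 380 nm excitation/475 nm emission. Loss of signal relative to DMSO.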
row,Compound,AC50
1,COc1cc(O)c(C(=O)c2ccccc2)cc1S(=O)(=O)O,29.8 µM (active)
2,O=C(Oc1ccccc1)c1ccccc1O,2.52 µM (active)
3,CC(C)(c1ccccc1)c1ccc(Nc2ccc(C(C)(C)c3ccccc3)cc2)cc1,25.2 µM (active)
4,Cc1ccc([N+](=O)[O-])cc1N,50 µM (active)
5,CC1=NN(c2ccc(S(=O)(=O)O)cc2)C(=O)C1N=Nc1ccccc1 (centres undefined),27.3 µM (active)
6,CCCCCC[C@@H](O)C/C=C\CCCCCCCC(=O)OCC(O)CO (some centres undefined),26.9 µM (active)
7,CC(CCC(=O)O)(c1ccc(O)cc1)c1ccc(O)cc1,37.7 µM (active)
8,Oc1ccc(-c2ccccc2)c(Cl)c1,15.4 µM (active)
9,CCCCCCCCCCCCc1ccc(O)cc1,6.15 µM (active)
10,O=S(=O)(O)c1ccc(N=Nc2c(O)ccc3ccccc23)cc1,19 µM (active)
11,Oc1ccccc1Cc1ccccc1O,8.67 µM (active)
12,COc1ccc(-c2coc3cc(O)cc(O)c3c2=O)cc1,23 µM (active)
13,O=C(OCCc1ccccc1)c1ccccc1,22.6 µM (active)
14,COc1ccc(C(=O)c2ccccc2)c(O)c1,7.45 µM (active)
